Among the data in PubChem BioAssay (Tox21) are Potency values, retold here.

A short description of test [1]: Nuclear factor erythroid 2-related factor 2/antioxidant responsive element (Nrf2/ARE) small molecule agonists: qHTS cell viability counter screen in human keratinocytes (AID 1919968; active = well fitted curve in the direction sought with a large enough effect in the repeat runs; an effect the other way counts as inactive or inconclusive; also: nearly all actives have a fitted effect of over 55% in size). Summed up: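 Viability counter-screen: KeratinoSens reporter cells, DMSO-delivered compounds, 23 h at 37 C, CellTiter-Fluor fluorescence.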
(In qHTS, concentration-response curves come from the screen itself.)

Test [2] has as its target Gonadotropin-releasing hormone receptor (Homo sapiens) (UniProt P30968). The experiment in a line: Human gonadotropin-releasing hormone receptor (GnRHR) small molecule agonists, calcium flux assay in GnRHR-HEK293 cells (AID 1920063). Also: nearly all actives have a fitted effect of over 35% in size. In a few lines: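 Tox21-format agonist screen using human GnRHR-expressing HEK293 cells and a fluorescent calcium dye; kinetic 3-min fluorescence reading after compound addition, 15-point concentration series run in triplicate.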

Test [3] has as its target KiSS-1 receptor (Homo sapiens) (UniProt Q969F8). The experiment in a line: Human kisspeptin (KISS1R) small molecule agonists, calcium flux assay in KISS1R-HEK293 cells (AID 1920064; active = well fitted curve in the direction sought with a large enough effect in the repeat runs; an effect the other way counts as inactive or inconclusive). Summed up: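 Intracellular calcium mobilization in KISS1R-HEK293 cells was recorded by fluorescence (Ex/Em 480/540) for 3 min following compound addition to cells pre-loaded 1 h with calcium dye.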
A general note: A change in cytosolic calcium serves as a functional read-out for many receptors and channels.

A short description of test [4]: G protein-coupled receptor (GPCR) small molecule agonists, calcium flux assay: HEK293 wild type cell line counter screen (AID 1920065). In a few lines: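 In this agonist-mode screen, ATP is the positive control and DMSO the vehicle. Cells grow 18 h before a 1 h dye incubation at 37 C; signal is taken at Ex/Em 480/540 over 3 min.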
A short description of test [5]: p53 small molecule agonists, cell-based qHTS assay with rat liver microsomes (AID 1963578). Summed up: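 p53RE-bla cells were exposed to compounds together with rat liver microsomes (0.5 mg/mL final) and NADPH (0.5 mg/mL final) for 16 h at 37 C, then read by LiveBLAzer beta-lactamase fluorescence after 2 h at room temperature.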
The nature of test [6]: p53 small molecule agonists, cell-based qHTS assay with human liver microsomes: qHTS cell viability counter screen (AID 1963579). Also: nearly all actives have a fitted effect of over 45% in size. In a few lines: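 p53RE-bla cells (4,000/well) were pre-incubated 5 h at 37 C, then given compounds in DMSO plus human liver microsomes (0.5 mg/mL final) and NADPH (0.5 mg/mL final) for 16 h at 37 C. Viability was read by CellTiter-Glo luminescence.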

Test [7] in a line: p53 small molecule agonists, cell-based qHTS assay with rat liver microsomes: qHTS cell viability counter screen (AID 1963580). Also: nearly all actives have a fitted effect of over 45% in size. Summed up:
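HCT-116 p53RE-bla, 4,000 cells/well, 5 h pre-incubation; cpd + rat liver microsomes 0.5 mg/mL + NADPH 0.5 mg/mL (final); 16 h, 37 C; CellTiter-Glo, 30 min RT; luminescence.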

A short description of test [8]: p53 small molecule agonists, cell-based qHTS assay (AID 1963582; active = well fitted activation curve with a large enough effect in the signal ratio in the repeat runs, not every such curve was filed as active; the % refers to the signal ratio). In a few lines: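 Agonist activity was scored from beta-lactamase FRET fluorescence in p53RE-bla cells treated 16 h at 37 C with compounds in DMSO, substrate incubation being 2 h at room temperature.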
Test [9] deals with 5-hydroxytryptamine receptor 2A (Homo sapiens) (UniProt P28223). The test can be described thus: 5-hydroxytryptamine receptor 2A (HTR2A) small molecule antagonists, cell-based qHTS assay (AID 1963586). Also: nearly all actives have a fitted effect of over 45% in size. In a few lines:
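Antagonist-mode intracellular calcium assay: DOI (4 nM) added after 5 min compound pre-incubation at room temperature to dye-loaded HTR2A-CHO cells. Fluorescence followed for 3 min, sampled every second.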

The target is the same in test [10]. The experiment in a line: 5-hydroxytryptamine receptor 2A (HTR2A) small molecule agonists, cell-based qHTS assay (AID 1963587). Also: nearly all actives have a fitted effect of over 30% in size. Also: potency is read from the fitted curve at half-maximal effect. In a few lines: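 Kinetic calcium-flux fluorescence (2 min, 1 sec intervals) after compound addition in agonist mode. HTR2A-CHO cells were cultured 18 h, then dye-loaded 1 h at 37 C.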
For test [11], the target named is Muscarinic acetylcholine receptor M1 (Homo sapiens) (UniProt P11229). The test can be described thus: Cholinergic receptor muscarinic 1 (CHRM1) small molecule antagonists, cell-based qHTS assay (AID 1963588). Also: nearly all actives have a fitted effect of over 40% in size. Summed up: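 CHRM1-CHO calcium-flux assay, antagonist mode. Cells were seeded 18 h, dye-loaded 1 h at 37 C and given compound for 5 min at RT, then acetylcholine was added at 50nM. FDSS fluorescence was read 3 min; 15 concentrations, three runs.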
Muscarinic acetylcholine receptor M1 (Homo sapiens), sequence (P11229 whole entry, looked up): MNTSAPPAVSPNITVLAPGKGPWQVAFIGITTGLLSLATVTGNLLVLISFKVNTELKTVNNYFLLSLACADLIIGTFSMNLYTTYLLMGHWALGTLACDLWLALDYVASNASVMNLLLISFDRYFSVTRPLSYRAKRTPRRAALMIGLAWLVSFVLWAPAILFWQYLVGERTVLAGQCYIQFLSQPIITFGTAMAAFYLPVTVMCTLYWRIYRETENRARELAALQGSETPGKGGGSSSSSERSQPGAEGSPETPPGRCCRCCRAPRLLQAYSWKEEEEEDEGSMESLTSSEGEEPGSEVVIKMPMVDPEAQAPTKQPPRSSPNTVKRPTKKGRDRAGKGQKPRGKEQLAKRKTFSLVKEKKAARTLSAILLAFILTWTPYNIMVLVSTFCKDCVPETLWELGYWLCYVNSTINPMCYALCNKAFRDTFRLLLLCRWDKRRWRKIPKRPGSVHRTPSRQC

The target is the same in test [12]. The test can be described thus: Cholinergic receptor muscarinic 1 (CHRM1) small molecule agonists, cell-based qHTS assay (AID 1963589). Also: nearly all actives have a fitted effect of over 35% in size. In a few lines:
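Stable CHRM1-CHO cells (human receptor) were incubated 18 h, dye-loaded for 1 h at 37 C and exposed to test compounds for agonist activity, with calcium-dependent fluorescence followed kinetically.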

A short description of test [13]: cAMP Responsive Elements (CRE) small molecule agonists, cell-based qHTS assay (AID 1963590). In a few lines: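 FRET-based beta-lactamase readout (LiveBLAzer B/G, 2 h RT) quantified CRE activation in HEK 293T CRE-bla cells after 3 h treatment with DMSO-dissolved compounds.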
Test [14] in a line: cAMP Responsive Elements (CRE) small molecule antagonists, cell-based qHTS assay (AID 1963591; active = well fitted inhibition curve with a large enough effect in the signal ratio in the repeat runs, not every such curve was filed as active; the % refers to the signal ratio). Summed up:
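qHTS in CRE-bla HEK 293T cells: compound in DMSO, then 0.25 uM NKH477 (final), 3 h at 37 °C/5% CO2; beta-lactamase FRET read-out after 2 h substrate incubation.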

For test [15], the target named is Beta-2 adrenergic receptor (Homo sapiens) (UniProt P07550). The experiment in a line: Adrenergic beta2 receptor (ADRB2) small molecule antagonists, cell-based qHTS assay (AID 1963592). Also: series mostly up to about 92 µM; nearly all actives have a fitted effect of over 50% in size. Summed up:
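Cells (CHO, stable ADRB2 overexpression) incubated 18-20hr at 37C; compounds added from DMSO; agonist mix (1nM isoproterenol, 100uM IBMX, 25uM Ro-20-1724) added; 0.5hr RT; d2-cAMP and anti-cAMP-cryptate added; 1hr RT; 665/615 nm read.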

In test [16] the target is D(2) dopamine receptor (Homo sapiens) (UniProt P14416). The test can be described thus: Dopamine D2 receptor (DRD2) small molecule antagonists, cell-based qHTS assay (AID 1963595; active = well fitted inhibition curve with a large enough effect in the signal ratio in the repeat runs, with a control signal flat; the % refers to the signal ratio). Summed up:
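Readout: HTRF cAMP, cAMP-d2 competing with cellular cAMP for anti-cAMP cryptate, read after 1 h. Cells: DRD2-HEK293. Conditions: 0.1 mM Ro20-1724, 12 nM quinpirole, 200 nM NKH477, 30 min RT.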

In test [17] the target is Beta-2 adrenergic receptor (Homo sapiens) (UniProt P07550). The experiment in a line: Adrenergic beta2 receptor (ADRB2) small molecule agonists, cell-based qHTS assay (AID 1963593).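 Also: CHO cells stably overexpressing human ADRB2.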 Summed up:
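CHO cells stably over-expressing ADRB2 were plated overnight at 37C, then dosed with compounds plus a stimulation mix containing 100uM IBMX and 25uM Ro-20-1724 for 0.5hr at room temperature. cAMP was measured by HTRF competition, 1hr.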

Test [18] addresses D(2) dopamine receptor (Homo sapiens) (UniProt P14416). The test can be described thus: Dopamine D2 receptor (DRD2) small molecule agonists, cell-based qHTS assay (AID 1963594). Also: nearly all actives have a fitted effect of over 35% in size. Summed up:
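cAMP accumulation in DRD2-HEK293 cells measured by HTRF after 1 h detection; compounds added 10 min before NKH477 (200nM […]) forskolin-analogue stimulation, 30 min at room temperature, with Ro20-1724 present at 0.1 mM final.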

Test [19] can be described thus: p53 small molecule agonists, cell-based qHTS assay: qHTS cell viability counter screen (AID 1963581). Also: nearly all actives have a fitted effect of over 45% in size. In a few lines:
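Compounds are pinned onto HCT-116 p53RE-bla cells and left 16 h at 37 C. Following the reporter FRET read, ATP is quantified by CellTiter-Glo luminescence after 30 min at room temperature.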

Test [20] can be described thus: p53 small molecule agonists, cell-based qHTS assay with human liver microsomes (AID 1963577). In a few lines:
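p53RE-bla reporter cells were pre-incubated 5 h at 37 C, then treated with compounds plus human liver microsomes (0.5 mg/mL final) and NADPH (0.5 mg/mL final) for 16 h at 37 C. Beta-lactamase activity was read by LiveBLAzer fluorescence after 2 h at room temperature.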

Records with an inconclusive call do not appear. Active and inactive are the calls of the source. Unless noted, calls follow the shape of the full dose curve.

5-hydroxytryptamine receptor 2A (Homo sapiens), sequence (P28223 whole entry, looked up): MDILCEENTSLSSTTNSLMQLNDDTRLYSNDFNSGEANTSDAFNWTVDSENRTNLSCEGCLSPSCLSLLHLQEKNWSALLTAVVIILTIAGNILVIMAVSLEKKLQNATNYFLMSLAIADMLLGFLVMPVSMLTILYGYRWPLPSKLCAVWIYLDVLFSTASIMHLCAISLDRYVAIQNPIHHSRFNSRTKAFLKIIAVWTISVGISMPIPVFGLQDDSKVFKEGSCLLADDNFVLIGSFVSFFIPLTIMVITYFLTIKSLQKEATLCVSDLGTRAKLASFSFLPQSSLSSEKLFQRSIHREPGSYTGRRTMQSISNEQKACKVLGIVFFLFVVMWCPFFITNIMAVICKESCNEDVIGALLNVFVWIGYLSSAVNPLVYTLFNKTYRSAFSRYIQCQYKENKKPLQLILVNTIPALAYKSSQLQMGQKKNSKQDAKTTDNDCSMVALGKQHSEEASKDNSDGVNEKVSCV
KiSS-1 receptor (Homo sapiens), sequence (Q969F8 whole entry, looked up): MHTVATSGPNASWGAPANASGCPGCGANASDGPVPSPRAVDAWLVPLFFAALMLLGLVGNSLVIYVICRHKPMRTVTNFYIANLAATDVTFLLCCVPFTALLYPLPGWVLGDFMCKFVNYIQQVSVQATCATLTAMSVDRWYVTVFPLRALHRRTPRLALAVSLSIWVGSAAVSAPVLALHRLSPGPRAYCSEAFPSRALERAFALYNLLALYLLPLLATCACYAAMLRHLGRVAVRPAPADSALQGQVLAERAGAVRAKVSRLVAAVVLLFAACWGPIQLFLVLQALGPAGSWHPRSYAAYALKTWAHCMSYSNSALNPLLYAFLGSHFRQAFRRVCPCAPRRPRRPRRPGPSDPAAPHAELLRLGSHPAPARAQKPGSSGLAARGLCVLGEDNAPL
Gonadotropin-releasing hormone receptor (Homo sapiens), sequence (P30968 whole entry, looked up): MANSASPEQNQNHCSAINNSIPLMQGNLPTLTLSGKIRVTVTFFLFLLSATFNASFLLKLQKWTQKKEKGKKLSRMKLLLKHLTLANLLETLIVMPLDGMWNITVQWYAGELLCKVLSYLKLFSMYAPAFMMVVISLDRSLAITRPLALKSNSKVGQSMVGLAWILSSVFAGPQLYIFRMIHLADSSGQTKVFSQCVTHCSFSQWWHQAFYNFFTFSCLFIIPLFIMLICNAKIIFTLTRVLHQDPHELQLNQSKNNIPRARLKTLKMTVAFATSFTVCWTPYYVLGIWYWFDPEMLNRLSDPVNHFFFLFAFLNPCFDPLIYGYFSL
D(2) dopamine receptor (Homo sapiens), sequence (P14416 whole entry, looked up): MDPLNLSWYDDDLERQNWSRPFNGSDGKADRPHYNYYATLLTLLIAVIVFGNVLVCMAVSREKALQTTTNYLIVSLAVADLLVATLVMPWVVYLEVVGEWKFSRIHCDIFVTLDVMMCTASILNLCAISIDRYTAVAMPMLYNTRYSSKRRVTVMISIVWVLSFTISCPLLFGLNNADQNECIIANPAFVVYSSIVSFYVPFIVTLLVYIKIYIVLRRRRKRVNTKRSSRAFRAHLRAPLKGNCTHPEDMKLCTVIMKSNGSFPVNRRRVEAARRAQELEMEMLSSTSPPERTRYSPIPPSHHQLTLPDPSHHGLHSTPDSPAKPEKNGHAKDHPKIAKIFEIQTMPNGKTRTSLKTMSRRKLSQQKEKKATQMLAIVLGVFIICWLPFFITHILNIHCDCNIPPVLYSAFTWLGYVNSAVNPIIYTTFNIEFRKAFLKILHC
Beta-2 adrenergic receptor (Homo sapiens), sequence (P07550 whole entry, looked up): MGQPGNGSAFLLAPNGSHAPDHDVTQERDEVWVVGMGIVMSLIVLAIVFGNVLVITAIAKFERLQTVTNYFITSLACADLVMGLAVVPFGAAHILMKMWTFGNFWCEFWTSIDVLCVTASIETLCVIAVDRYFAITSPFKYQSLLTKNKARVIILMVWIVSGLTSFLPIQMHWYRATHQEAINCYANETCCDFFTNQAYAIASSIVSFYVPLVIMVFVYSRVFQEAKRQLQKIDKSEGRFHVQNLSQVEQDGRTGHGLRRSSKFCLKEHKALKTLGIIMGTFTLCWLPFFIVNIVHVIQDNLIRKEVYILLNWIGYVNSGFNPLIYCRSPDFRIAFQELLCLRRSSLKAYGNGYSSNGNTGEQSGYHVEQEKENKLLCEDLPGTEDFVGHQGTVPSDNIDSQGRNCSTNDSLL

With `Cl/C(=C\n1cncn1)c1ccc(Cl)cc1Cl`, the Potency result in test [1], in test [2], in test [3], in test [4], in test [5] and in test [6] was “inactive” throughout. Further, the Potency entry in test [7], in test [8], in test [9], in test [10], in test [11] and in test [12] was “inactive” each time. The Potency result in test [13], in test [14], in [15] and in test [16] was “inactive” throughout.

As for `CC(C)(Oc1ccc(CCNC(=O)c2ccc(Cl)cc2)cc1)C(=O)O`, the Potency result in [1], in test [2], in test [3], in test [4], in [6] and in test [7] was “inactive” in each case. Further, the Potency result in test [13], in [14], in test [15], in test [17], in [18] and in test [16] was “inactive” each time.

`Nc1cccc(N)n1`: the Potency result in [1], in test [2], in test [3], in [4], in [6] and in [7] was “inactive” throughout. Further, the Potency entry in test [19], in test [9], in [11], in [12], in test [13] and in [14] was “inactive” in each case. For the same molecule, the Potency result in test [18] and in test [16] was “inactive” each time.

On to `Nc1ccc2cc3ccccc3cc2c1`, for which the Potency entry in test [1], in [2], in test [3], in test [4], in [6] and in test [7] was “inactive” throughout. The Potency result in test [19], in [9], in test [10], in test [11], in test [12] and in test [15] was “inactive” each time. For the same molecule, the Potency result in test [17], in [18] and in test [16] was “inactive” each time.

With `O=P(O)(O)O`, the Potency entry in test [1], in test [2], in test [3], in test [4], in [6] and in test [7] was “inactive” in each case. The Potency entry in test [19], in test [9], in test [10], in test [11], in [12] and in [13] was “inactive” each time. Moreover, the Potency entry in [14], in test [15], in [17], in [18] and in test [16] was “inactive” in each case.

For the molecule `CCCCCCCCO[C@@H]1O[C@H](CO)[C@@H](O)[C@H](O)[C@H]1O`, the Potency entry in [1], in test [2], in [3], in [4], in [5] and in test [6] was “inactive” throughout. Also, the Potency entry in test [7], in [19], in test [8], in [9], in test [10] and in test [11] was “inactive” throughout. In addition, the Potency entry in test [12], in test [13], in [14], in test [15], in [17] and in test [18] was “inactive” in each case.

Regarding `CCOC(=O)c1ccc(N)cc1`, the Potency entry in [1], in test [2], in test [3], in test [5], in test [7] and in test [19] was “inactive” in each case. Besides, the Potency result in [8], in test [13], in test [14], in test [15], in [17] and in test [18] was “inactive” in each case. In test [16], the Potency entry was “inactive”.

With `OC1CCCCCCCCCCC1`, the Potency entry in test [1], in [2], in test [4], in [20], in [5] and in [6] was “inactive” each time. For the same molecule, the Potency entry in test [7], in test [19], in test [8], in test [9], in [11] and in test [12] was “inactive” each time. Besides, the Potency entry in test [13], in [14], in test [15], in test [18] and in [16] was “inactive” each time. Besides, the Potency in test [10] is 6.23 µM (active).
